# Measured values: PubChem BioAssay (NCI)
# The panel holds about 83,000 compounds, 20% with a hit somewhere; the sample as a whole holds those more often.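 48-hour exposure, single concentration, 96-well plates; percent growth endpoint where 0 means no net growth. Active: below 10.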 Values without a mark were called inactive. Active and inactive are the calls of the source.
# Tested on: ACHN renal
# Experiment: NCI-60 one-dose screen, 48 h (100 = growth as untreated, 0 = no growth, -100 = all killed)
# Settings: 10 µM
row,SMILES,growth
1,Cc1ccc(F)cc1N/C=c1\s/c(=C(\C#N)C(=O)Nc2ccccc2)n(-c2ccccc2)c1=O,-20.1% (active)
2,COc1ccc([C@H]2C(C(=O)c3ccc(Cl)cc3)C3(N[C@@H]2c2ccccc2)C(=O)Nc2ccc(Cl)cc23)cc1 (some centres not stated),1.5% (active)
3,O=C1Nc2cc(-c3ccc(NC(=O)c4cccc([N+](=O)[O-])c4)cc3)ccc2/C1=C/c1ccc[nH]1,59.6%
4,CCCn1c(=O)c2[nH]c(-c3ccc(OCc4nc5ccc(F)cc5[nH]4)cc3)nc2n(CCC)c1=O,-56.6% (active)
5,CCCS(=O)(=O)c1oc(-c2ccc(F)cc2)nc1S(=O)(=O)c1ccc(F)cc1,-100% (active)
6,O=C(CSc1nnc(-c2c[nH]c3ccccc23)n1-c1ccccc1)Nc1ccc(C(=O)/C=C/c2ccc(Br)cc2)cc1,78%
7,CCOC(=O)C1=C(N)N(c2ccc(Cl)cc2)C2=C(C(=O)CC(C)(C)C2)C1c1ccc(N2CCOCC2)cc1 (configuration not stated),112%
8,COc1ccc2[nH]cc(/C=N/Nc3ccc(Br)cn3)c2c1,26.7%
9,O/N=C(\CSc1nnc(-c2c[nH]c3ccccc23)n1-c1ccccc1)c1ccc(Cl)cc1,3.34% (active)
10,COc1ccc2[nH]c(O)c(N=NC(=O)COc3ccc(NC(=O)Nc4ccc(Cl)c(Cl)c4)cc3)c2c1,57%
11,C=C1CC[C@H](C(=C)C)[C@H]2C=C(C)C(=O)C3=C(C(=O)[C@@](C)(O)C3)[C@H]12,-98.3% (active)
12,O=S(=O)(Nc1ncccn1)c1ccc(-n2c(-c3ccccc3)nc(-c3ccccc3)c2-c2ccccc2)cc1,97.3%
